Inconclusive results are not listed. Calls of active or inactive are those of the source. Unless noted, the call rests on the fitted dose curve.
Columns and labels:
[1] = Nuclear factor erythroid 2-related factor 2/antioxidant responsive element (Nrf2/ARE) small molecule agonists: qHTS cell viability counter screen in human keratinocytes (AID 1919968; active means well fitted curve in the direction sought with a large enough effect in the repeat runs; an effect the other way counts as inactive or inconclusive; further: nearly all actives have a fitted effect of over 55% in size; further: potency means the concentration at half of the fitted maximal effect)
How it was run: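 Cytotoxicity was multiplexed with the Nrf2/ARE luciferase assay in the same wells. Stably transfected HaCaT keratinocytes were treated with test compounds for 23 h at 37 C. Cell viability was then measured by CellTiter-Fluor fluorescence.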

[2] = biological target: Gonadotropin-releasing hormone receptor (Homo sapiens) (UniProt P30968); assay: Human gonadotropin-releasing hormone receptor (GnRHR) small molecule agonists, calcium flux assay in GnRHR-HEK293 cells (AID 1920063); further: nearly all actives have a fitted effect of over 35% in size
How it was run: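 Agonist activity was measured as intracellular calcium flux in HEK293 cells engineered to stably express human GnRHR. After dye loading for 1 hour at 37 C, compounds in DMSO were added and fluorescence was followed for 3 minutes.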

[3] = biological target: KiSS-1 receptor (Homo sapiens) (UniProt Q969F8); assay: Human kisspeptin (KISS1R) small molecule agonists, calcium flux assay in KISS1R-HEK293 cells (AID 1920064; active means well fitted curve in the direction sought with a large enough effect in the repeat runs; an effect the other way counts as inactive or inconclusive)
How it was run: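 Agonist activity is monitored as intracellular calcium rise in engineered HEK293 cells carrying human KISS1R. Cells are dye-loaded for 1 h at 37 C before compound addition, and fluorescence is recorded for 3 min.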

[4] = p53 small molecule agonists, cell-based qHTS assay with rat liver microsomes (AID 1963578)
How it was run: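 Fluorescence from a beta-lactamase reporter under a p53 response element was measured after cells had been incubated 16 h at 37 C with test compound and rat liver microsomes plus NADPH (0.5 mg/mL final each).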

[5] = p53 small molecule agonists, cell-based qHTS assay with human liver microsomes: qHTS cell viability counter screen (AID 1963579); further: nearly all actives have a fitted effect of over 45% in size
How it was run: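 Seed p53RE-bla cells at 4,000 per well; incubate 5 h at 37 C; add compound, human liver microsomes and NADPH; incubate 16 h at 37 C; add CellTiter-Glo; after 30 min at room temperature, read luminescence.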

[6] = p53 small molecule agonists, cell-based qHTS assay with rat liver microsomes: qHTS cell viability counter screen (AID 1963580); further: nearly all actives have a fitted effect of over 45% in size; further: potency means the concentration at half of the fitted maximal effect
How it was run: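 Rat liver microsome (0.5 mg/mL final) and NADPH (0.5 mg/mL final) co-incubation with compounds for 16 h at 37 C on HCT-116 p53RE-bla cells; cytotoxicity taken from intracellular ATP luminescence.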

[7] = p53 small molecule agonists, cell-based qHTS assay: qHTS cell viability counter screen (AID 1963581); further: nearly all actives have a fitted effect of over 45% in size
How it was run: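 Viability was counter-screened in parallel with the p53 agonist reporter by measuring intracellular ATP luminescence in the same HCT-116 p53RE-bla wells after 16 h compound treatment at 37 C.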

[8] = p53 small molecule agonists, cell-based qHTS assay (AID 1963582; active means well fitted activation curve with a large enough effect in the signal ratio in the repeat runs, not every such curve was filed as active; the % refers to the signal ratio)
How it was run: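 Cells carrying a p53-responsive bla reporter are treated with test compounds for 16 h at 37 C; beta-lactamase activity is then detected with LiveBLAzer B/G FRET substrate after 2 h at room temperature.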

[9] = biological target: 5-hydroxytryptamine receptor 2A (Homo sapiens) (UniProt P28223); assay: 5-hydroxytryptamine receptor 2A (HTR2A) small molecule antagonists, cell-based qHTS assay (AID 1963586); further: nearly all actives have a fitted effect of over 45% in size
How it was run: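 CHO cells stably expressing human HTR2A were plated for 18 h at 37 C, then loaded with calcium dye for 1 h. Compounds were preincubated 5 min at room temperature before DOI (4 nM solution) was added. Kinetic fluorescence was read for 3 min.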

[10] = biological target: 5-hydroxytryptamine receptor 2A (Homo sapiens) (UniProt P28223); assay: 5-hydroxytryptamine receptor 2A (HTR2A) small molecule agonists, cell-based qHTS assay (AID 1963587); further: nearly all actives have a fitted effect of over 30% in size; further: potency means the concentration at half of the fitted maximal effect
How it was run: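 Kinetic calcium-flux fluorescence (2 min, 1 sec intervals) after compound addition in agonist mode. HTR2A-CHO cells were cultured 18 h, then dye-loaded 1 h at 37 C.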

[11] = biological target: Muscarinic acetylcholine receptor M1 (Homo sapiens) (UniProt P11229); assay: Cholinergic receptor muscarinic 1 (CHRM1) small molecule antagonists, cell-based qHTS assay (AID 1963588); further: nearly all actives have a fitted effect of over 40% in size
How it was run: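 Compounds were tested at 15 concentrations in three independent runs. Dye-loaded CHRM1-CHO cells were exposed 5 min at room temperature before stimulation by acetylcholine added at 50nM. Intracellular calcium was read kinetically on FDSS for 3 min.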

[12] = biological target: Muscarinic acetylcholine receptor M1 (Homo sapiens) (UniProt P11229); assay: Cholinergic receptor muscarinic 1 (CHRM1) small molecule agonists, cell-based qHTS assay (AID 1963589); further: nearly all actives have a fitted effect of over 35% in size
How it was run: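 Cells were plated and incubated 18 h at 37 C/5% CO2, loaded with calcium dye for 1 h at 37 C, then treated with compounds in DMSO. Fluorescence was recorded kinetically at 1 sec intervals.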

[13] = cAMP Responsive Elements (CRE) small molecule agonists, cell-based qHTS assay (AID 1963590)
How it was run: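 Cells carrying a CRE-driven beta-lactamase reporter (HEK 293T) are seeded, incubated overnight (18 h), and treated with test compounds for 3 h at 37 C; reporter activity is then detected with a FRET substrate after 2 h at room temperature.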

[14] = cAMP Responsive Elements (CRE) small molecule antagonists, cell-based qHTS assay (AID 1963591; active means well fitted inhibition curve with a large enough effect in the signal ratio in the repeat runs, not every such curve was filed as active; the % refers to the signal ratio)
How it was run: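 Cells (CRE-bla HEK 293T, DMEM with 10% dialyzed FBS and 25 mM HEPES) are seeded and incubated 18 h. Compounds are added with NKH477 agonist at 0.25 uM final for 3 h, then FRET substrate for 2 h.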

[15] = biological target: Beta-2 adrenergic receptor (Homo sapiens) (UniProt P07550); assay: Adrenergic beta2 receptor (ADRB2) small molecule antagonists, cell-based qHTS assay (AID 1963592); further: nearly all actives have a fitted effect of over 50% in size; further: potency means the concentration at half of the fitted maximal effect; on activity change, negative = inhibition: series mostly up to about 92 µM
How it was run: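 Assay format: CHO-ADRB2 cells, 18-20hr seeding at 37C/5% CO2, then compound plus 1nM isoproterenol agonist mix for 0.5hr RT. Homogeneous time-resolved fluorescence cAMP detection after 1hr, expressed as 665/615 nm ratio.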

[16] = biological target: D(2) dopamine receptor (Homo sapiens) (UniProt P14416); assay: Dopamine D2 receptor (DRD2) small molecule agonists, cell-based qHTS assay (AID 1963594); further: nearly all actives have a fitted effect of over 35% in size
How it was run: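 cAMP accumulation in DRD2-HEK293 cells measured by HTRF after 1 h detection; compounds added 10 min before NKH477 (200nM […]) forskolin-analogue stimulation, 30 min at room temperature, with Ro20-1724 present at 0.1 mM final.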

[17] = biological target: D(2) dopamine receptor (Homo sapiens) (UniProt P14416); assay: Dopamine D2 receptor (DRD2) small molecule antagonists, cell-based qHTS assay (AID 1963595; active means well fitted inhibition curve with a large enough effect in the signal ratio in the repeat runs, with a control signal flat; the % refers to the signal ratio)
How it was run: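 Antagonist mode in DRD2-HEK293 cells: after compound addition with 0.1 mM Ro20-1724, cells received quinpirole (12 nM) and NKH477 (200 nM) for 30 min at room temperature; HTRF cAMP read after 1 h detection.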

[18] = p53 small molecule agonists, cell-based qHTS assay with human liver microsomes (AID 1963577)
How it was run: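 Cells carrying a p53-responsive bla reporter were rested 5 h (37 C, 5% CO2) before compound transfer. Human liver microsomes plus NADPH, 0.5 mg/mL final apiece, supplied metabolism during the 16 h 37 C exposure.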

[19] = biological target: Beta-2 adrenergic receptor (Homo sapiens) (UniProt P07550); assay: Adrenergic beta2 receptor (ADRB2) small molecule agonists, cell-based qHTS assay (AID 1963593);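 further: CHO cells stably overexpressing human ADRB2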
How it was run: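 CHO cells stably over-expressing ADRB2 were plated overnight at 37C, then dosed with compounds plus a stimulation mix containing 100uM IBMX and 25uM Ro-20-1724 for 0.5hr at room temperature. cAMP was measured by HTRF competition, 1hr.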

[20] = G protein-coupled receptor (GPCR) small molecule agonists, calcium flux assay: HEK293 wild type cell line counter screen (AID 1920065)
How it was run: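 Seed cells, incubate 18 h (37 C, 5% CO2); add calcium dye, 1 h at 37 C; pin-transfer compounds, ATP control or DMSO; read fluorescence 480/540 nm each second for 3 min.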
On the % scale 0 is the no-effect control and ±100 the full control effect.

KiSS-1 receptor (Homo sapiens), sequence (Q969F8 whole entry, looked up): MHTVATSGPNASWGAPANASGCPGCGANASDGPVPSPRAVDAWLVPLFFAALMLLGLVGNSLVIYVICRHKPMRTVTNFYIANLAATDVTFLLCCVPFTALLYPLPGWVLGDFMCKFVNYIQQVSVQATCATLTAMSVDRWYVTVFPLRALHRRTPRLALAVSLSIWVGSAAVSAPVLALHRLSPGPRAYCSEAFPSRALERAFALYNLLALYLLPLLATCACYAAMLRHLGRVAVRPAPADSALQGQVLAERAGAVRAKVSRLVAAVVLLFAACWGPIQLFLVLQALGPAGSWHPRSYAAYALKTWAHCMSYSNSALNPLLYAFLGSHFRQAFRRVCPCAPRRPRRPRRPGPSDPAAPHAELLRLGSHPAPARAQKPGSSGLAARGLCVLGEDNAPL
Gonadotropin-releasing hormone receptor (Homo sapiens), sequence (P30968 whole entry, looked up): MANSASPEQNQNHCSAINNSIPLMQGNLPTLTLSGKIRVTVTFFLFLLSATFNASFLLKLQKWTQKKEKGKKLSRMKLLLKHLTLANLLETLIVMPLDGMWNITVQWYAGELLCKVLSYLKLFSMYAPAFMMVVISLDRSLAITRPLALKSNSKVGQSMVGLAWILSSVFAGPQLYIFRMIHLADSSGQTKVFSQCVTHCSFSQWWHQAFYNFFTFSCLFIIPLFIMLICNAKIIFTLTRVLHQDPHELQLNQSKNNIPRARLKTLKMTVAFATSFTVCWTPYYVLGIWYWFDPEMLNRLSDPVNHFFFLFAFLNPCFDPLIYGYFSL
D(2) dopamine receptor (Homo sapiens), sequence (P14416 whole entry, looked up): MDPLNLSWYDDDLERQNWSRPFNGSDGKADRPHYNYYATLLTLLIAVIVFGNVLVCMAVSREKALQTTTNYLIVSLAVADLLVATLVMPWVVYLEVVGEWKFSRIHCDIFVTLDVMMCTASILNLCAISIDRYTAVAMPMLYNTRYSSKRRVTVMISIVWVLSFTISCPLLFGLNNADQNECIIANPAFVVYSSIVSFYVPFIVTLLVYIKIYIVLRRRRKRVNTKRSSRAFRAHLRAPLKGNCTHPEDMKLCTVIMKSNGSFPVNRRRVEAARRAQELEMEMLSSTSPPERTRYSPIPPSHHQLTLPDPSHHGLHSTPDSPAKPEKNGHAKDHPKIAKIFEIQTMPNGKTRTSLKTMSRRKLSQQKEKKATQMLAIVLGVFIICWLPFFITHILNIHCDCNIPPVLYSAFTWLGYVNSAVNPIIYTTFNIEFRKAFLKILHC
5-hydroxytryptamine receptor 2A (Homo sapiens), sequence (P28223 whole entry, looked up): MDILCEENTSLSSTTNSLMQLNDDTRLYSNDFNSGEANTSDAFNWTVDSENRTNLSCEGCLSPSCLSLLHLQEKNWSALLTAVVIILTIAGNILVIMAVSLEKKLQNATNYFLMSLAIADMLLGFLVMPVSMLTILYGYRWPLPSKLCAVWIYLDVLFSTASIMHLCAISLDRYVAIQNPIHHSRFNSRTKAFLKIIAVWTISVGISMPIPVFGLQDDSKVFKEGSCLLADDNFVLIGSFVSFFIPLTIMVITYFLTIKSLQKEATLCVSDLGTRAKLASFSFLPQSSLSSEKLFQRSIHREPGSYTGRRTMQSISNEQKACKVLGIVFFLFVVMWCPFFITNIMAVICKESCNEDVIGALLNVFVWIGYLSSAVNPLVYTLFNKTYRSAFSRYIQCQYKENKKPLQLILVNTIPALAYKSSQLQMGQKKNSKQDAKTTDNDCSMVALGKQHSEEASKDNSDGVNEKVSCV
Beta-2 adrenergic receptor (Homo sapiens), sequence (P07550 whole entry, looked up): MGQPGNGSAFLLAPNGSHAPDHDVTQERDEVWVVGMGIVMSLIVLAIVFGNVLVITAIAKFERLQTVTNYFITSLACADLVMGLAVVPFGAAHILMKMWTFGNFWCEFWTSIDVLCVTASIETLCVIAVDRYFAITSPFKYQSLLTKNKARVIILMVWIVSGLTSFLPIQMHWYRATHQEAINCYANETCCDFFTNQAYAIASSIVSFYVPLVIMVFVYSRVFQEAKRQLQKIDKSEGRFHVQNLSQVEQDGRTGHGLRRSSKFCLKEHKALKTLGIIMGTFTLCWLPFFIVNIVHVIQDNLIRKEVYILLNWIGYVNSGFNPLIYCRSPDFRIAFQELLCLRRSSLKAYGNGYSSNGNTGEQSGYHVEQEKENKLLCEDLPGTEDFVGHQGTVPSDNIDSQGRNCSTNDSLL
Muscarinic acetylcholine receptor M1 (Homo sapiens), sequence (P11229 whole entry, looked up): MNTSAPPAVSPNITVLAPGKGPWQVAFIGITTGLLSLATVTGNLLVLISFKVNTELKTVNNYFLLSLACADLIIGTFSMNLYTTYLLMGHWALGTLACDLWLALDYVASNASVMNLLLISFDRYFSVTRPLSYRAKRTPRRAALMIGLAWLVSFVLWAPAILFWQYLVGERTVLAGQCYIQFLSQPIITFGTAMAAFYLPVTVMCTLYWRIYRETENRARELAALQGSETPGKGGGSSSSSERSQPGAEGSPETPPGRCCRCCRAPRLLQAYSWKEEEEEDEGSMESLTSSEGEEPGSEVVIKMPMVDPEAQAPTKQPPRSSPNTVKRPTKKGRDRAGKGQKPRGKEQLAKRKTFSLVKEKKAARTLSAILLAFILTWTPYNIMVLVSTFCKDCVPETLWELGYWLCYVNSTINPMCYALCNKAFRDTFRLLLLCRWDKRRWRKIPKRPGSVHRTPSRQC

CC(C)=CC(C)(C)C
inactive: Potency [1] | Potency [2] | Potency [3] | Potency [4] | Potency [5] | Potency [6] | Potency [7] | Potency [8] | Potency [9] | Potency [10] | Potency [11] | Potency [12] | Potency [13] | Potency [14] | Potency [15] | Potency [16] | Potency [17]

COC(C(=O)O)c1ccccc1 (stereo not given)
inactive: Potency [1] | Potency [2] | Potency [3] | Potency [18] | Potency [4] | Potency [5] | Potency [6] | Potency [7] | Potency [8] | Potency [9] | Potency [10] | Potency [11] | Potency [12] | Potency [13] | Potency [14] | Potency [15] | Potency [19] | Potency [16] | Potency [17]

CC(=O)c1ccc(OCC(=O)N2CCCCC2)cc1
inactive: Potency [1] | Potency [2] | Potency [3] | Potency [5] | Potency [6] | Potency [7] | Potency [9] | Potency [10] | Potency [11] | Potency [12] | Potency [13] | Potency [14] | Potency [16] | Potency [17]

CCN(CC)CC(=O)Nc1c(C)cccc1C
inactive: Potency [1] | Potency [2] | Potency [3] | Potency [20] | Potency [7] | Potency [8] | Potency [13] | Potency [14] | Potency [15] | Potency [19] | Potency [16]

O=C(Nc1ccc(C(=O)O)c(O)c1)c1ccccc1
inactive: Potency [1] | Potency [2] | Potency [3] | Potency [18] | Potency [4] | Potency [5] | Potency [6] | Potency [7] | Potency [8] | Potency [10] | Potency [11] | Potency [12] | Potency [13] | Potency [14] | Potency [15] | Potency [19] | Potency [16] | Potency [17]

CCCCC/C=C\C/C=C\CCCCCCCC(=O)NC(C)c1ccccc1 (stereo not given)
inactive: Potency [1] | Potency [2] | Potency [3] | Potency [20] | Potency [6] | Potency [9] | Potency [10] | Potency [11] | Potency [12] | Potency [15] | Potency [16] | Potency [17]

CC(C)CCOC(=O)c1ccc(N(C)C)cc1
inactive: Potency [1] | Potency [2] | Potency [3] | Potency [18] | Potency [5] | Potency [6] | Potency [7] | Potency [8] | Potency [10] | Potency [11] | Potency [12] | Potency [13] | Potency [15] | Potency [16]

CCCNCC(O)COc1ccccc1C(=O)CCc1ccccc1 (stereo not given)
active: Potency [15] 841 nM
inactive: Potency [1] | Potency [2] | Potency [3] | Potency [20] | Potency [8] | Potency [13] | Potency [14] | Potency [16] | Potency [17]

CC(N)=O
inactive: Potency [1] | Potency [2] | Potency [3] | Potency [20] | Potency [6] | Potency [9] | Potency [10] | Potency [11] | Potency [12] | Potency [13] | Potency [14] | Potency [15] | Potency [16] | Potency [17]

CCN(Cc1ccncc1)C(=O)C(CO)c1ccccc1 (stereo not given)
inactive: Potency [1] | Potency [2] | Potency [3] | Potency [18] | Potency [4] | Potency [5] | Potency [6] | Potency [7] | Potency [8] | Potency [13] | Potency [14] | Potency [15] | Potency [19] | Potency [16]

N#CCCOCCC#N
inactive: Potency [1] | Potency [2] | Potency [3] | Potency [18] | Potency [4] | Potency [5] | Potency [6] | Potency [7] | Potency [8] | Potency [9] | Potency [11] | Potency [12] | Potency [13] | Potency [15] | Potency [16] | Potency [17]

CN(C)CCC(c1ccc(Cl)cc1)c1ccccn1 (stereo not given)
inactive: Potency [1] | Potency [2] | Potency [3] | Potency [20] | Potency [7] | Potency [14] | Potency [15] | Potency [19] | Potency [16] | Potency [17]

CCOc1ccc2c(c1)C(C)CC(C)(C)N2 (stereo not given)
inactive: Potency [1] | Potency [2] | Potency [3] | Potency [20] | Potency [7] | Potency [9] | Potency [10] | Potency [11] | Potency [12] | Potency [13] | Potency [16]

O=C(Cl)c1cc(C(=O)Cl)cc(C(=O)Cl)c1
inactive: Potency [1] | Potency [2] | Potency [3] | Potency [18] | Potency [4] | Potency [5] | Potency [6] | Potency [7] | Potency [8] | Potency [9] | Potency [10] | Potency [11] | Potency [12] | Potency [16] | Potency [17]

NC[C@H]1O[C@H](O[C@H]2[C@H](O)[C@@H](O[C@H]3O[C@H](CO)[C@@H](O)[C@H](N)[C@H]3O)[C@H](N)C[C@@H]2N)[C@H](O)[C@@H](O)[C@@H]1O
inactive: activity change, negative = cytotoxicity [1] 2.11% [at 8.39 µM] | activity change [2] -0.795% [at 5.22 µM, hits give high values] | activation [3] 3.49% [at 6.97 µM] | activation [4] 6.15% [at 5.99 µM] | activity change, negative = cytotoxicity [5] 4.31% [at 5.99 µM] | activity change, negative = cytotoxicity [6] 3.51% [at 5.99 µM] | activity change, negative = cytotoxicity [7] 2.96% [at 5.99 µM] | activity change, negative = inhibition [14] -1.06% [at 8.39 µM] | activity change, negative = inhibition [15] 0.292% [at 8.39 µM] | activation [16] 0% [at 8.39 µM] | activity change, negative = inhibition [17] -3.37% [at 8.38 µM]

CCOC(=O)c1ccc(N(C)C)cc1
inactive: Potency [1] | Potency [2] | Potency [3] | Potency [5] | Potency [6] | Potency [7] | Potency [9] | Potency [10] | Potency [12] | Potency [13] | Potency [14] | Potency [15] | Potency [19] | Potency [16] | Potency [17]

On1ccccc1=S
inactive: Potency [2] | Potency [3] | Potency [18] | Potency [4] | Potency [5] | Potency [11] | Potency [12] | Potency [13] | Potency [15] | Potency [16] | Potency [17]
active: Potency [1] 270 nM | Potency [6] 718 nM | Potency [10] 21700 nM

[O-][N+](=Nc1ccccc1)c1ccccc1
inactive: Potency [1] | Potency [2] | Potency [3] | Potency [4] | Potency [6] | Potency [7] | Potency [8] | Potency [10] | Potency [11] | Potency [12] | Potency [13] | Potency [15] | Potency [19] | Potency [16] | Potency [17]

From PubChem BioAssay (Tox21)
